The source of these data is PubChem BioAssay (EPA / NIEHS).

Activity calls are given as the source filed them. The calls were made as follows: active = hit-call score of the fitted dose curve at least 0.9, where 1 is the maximum; inactive = score below 0.9.

Assay [1] in a line: ATG_E_Box_CIS: Attagene CIS-FACTORIAL HepG2 Assay for human Enhancer Box (E-box) (AID 2282936). To be noted: HepG2 E-box cis-reporter transcription, actives raise or lower the signal. In outline: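 HepG2 cells transiently transfected with multiplexed cis-element reporter units, dosed 24 h; reporter mRNA quantified by RT-PCR, 6-FAM labelling, HpaI digestion and capillary electrophoresis. E-box (USF1) signal fitted bidirectionally vs DMSO.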

The nature of assay [2]: ATG_M_61_CIS: Attagene CIS-FACTORIAL HepG2 Assay for M61 Transcription Factor (Internal Marker) (AID 2282937). As to conditions: HepG2 Attagene CIS-FACTORIAL M61 internal marker reporter; actives raise or lower the signal. In outline:
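Human liver HepG2, transient MRTU transfection (cis promoter elements), 24 h compound. Total RNA → oligo(dT) RT → PCR → FAM label → HpaI → CE. Internal background marker; bidirectional fitting, DMSO = baseline.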

Assay [3] can be described thus: ATG_EGR_CIS: Attagene CIS-FACTORIAL HepG2 Assay for human Early Growth Response 1 (EGR1) (AID 2282938). As to conditions: HepG2 Attagene CIS-FACTORIAL EGR reporter mRNA; actives raise or lower the signal. In outline: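 Transient transfection of human HepG2 with multiple cis-regulated reporter units, chemical exposure 24 h, total RNA isolated. Reverse transcription, PCR, fluorescent labelling and capillary electrophoresis quantify reporter transcripts; activity fitted bidirectionally against DMSO.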

The nature of assay [4]: ATG_M_19_CIS: Attagene CIS-FACTORIAL HepG2 Assay for M19 Transcription Factor (Internal Marker) (AID 2282939). To be noted: HepG2 Attagene CIS-FACTORIAL M19 internal marker reporter; actives raise or lower the signal. In outline: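 Readout: fluorescent reporter-transcript fragments by capillary electrophoresis after RT-PCR. Human HepG2 liver cells carried transfected MRTU constructs reporting endogenous transcription-factor activity; exposure 24 h. Gain or loss of signal fitted relative to DMSO.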

Assay [5] is described as follows: ATG_Ets_CIS: Attagene CIS-FACTORIAL HepG2 Assay for human Erythroblast Transformation Specific (ETS) (AID 2282941). As to conditions: HepG2 ETS cis-reporter transcription, actives raise or lower the signal. In outline: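 After transient cis-reporter transfection, HepG2 cells receive test chemical for 24 h. Reporter mRNA levels, measured by RT-PCR and capillary electrophoresis fluorescence, are analysed bidirectionally relative to the DMSO baseline.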

For assay [6], the target named is Hepatocyte nuclear factor 3-beta (Homo sapiens) (UniProt Q9Y261). The assay is described as follows: ATG_FoxA2_CIS: Attagene CIS-FACTORIAL HepG2 Assay for human Forkhead box A2 (FOXA2) (AID 2282942). To be noted: HepG2 cis-reporter transcription factor activity, 24 h; actives raise or lower the signal. In outline:
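Transient MRTU transfection of HepG2 liver cells; 24 h treatment; total RNA → oligo(dT) RT → PCR → FAM primer extension → HpaI cut → CE. Bidirectional fit vs DMSO.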

Assay [7] can be described thus: ATG_FoxO_CIS: Attagene CIS-FACTORIAL HepG2 Assay for human Forkhead box O (FoxO) (AID 2282943). As to conditions: HepG2 Attagene cis-reporter, FoxO element, mRNA; actives raise or lower the signal. In outline: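 Transfected HepG2 reporter cells exposed to test chemical for 24 h; reporter RNA measured by reverse transcription, PCR and fluorescent capillary electrophoresis; curves fitted for increases and decreases against DMSO.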

Assay [8] is described as follows: ATG_GATA_CIS: Attagene CIS-FACTORIAL HepG2 Assay for human GATA Binding Protein (AID 2282944). To be noted: HepG2 GATA cis-element reporter, Attagene multiplex mRNA; actives raise or lower the signal. In outline: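 Read-out: fluorescent reporter mRNA fragments resolved by capillary electrophoresis after RT-PCR. Human liver HepG2 cells carried transiently transfected cis-regulated reporter constructs; chemicals incubated 24 h; gain or loss of signal fitted relative to DMSO.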

A short description of assay [9]: ATG_GLI_CIS: Attagene CIS-FACTORIAL HepG2 Assay for human Zinc Finger Protein GLI1 (AID 2282945). To be noted: HepG2, Attagene cis-factorial reporter mRNA, GLI element; actives raise or lower the signal. In outline: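 Transiently transfected HepG2 cells report endogenous transcription factor activity via cis-element-driven reporter units. After 24 h compound exposure, reporter mRNA was measured by RT-PCR with capillary electrophoresis; bidirectional fitting against DMSO baseline.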

The target in assay [10] is Bile acid receptor (Homo sapiens) (UniProt Q96RI1). The assay is described as follows: ATG_IR1_CIS: Attagene CIS-FACTORIAL HepG2 Assay for human Nuclear Receptor Subfamily 1 Group H Member 4 (NR1H4), IR1 submotif (AID 2282946). As to conditions: IR1 reporter transcription, actives raise or lower the signal. In outline:
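HepG2 cells transiently transfected with multiple cis-promoter-driven reporter units to measure endogenous transcription factor activity; 24 h exposure. Reporter mRNA read by RT-PCR, FAM labelling, HpaI digestion and capillary electrophoresis. Bidirectional fit versus DMSO.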

Assay [11] is described as follows: ATG_GRE_CIS: Attagene CIS-FACTORIAL HepG2 Assay for human Glucocorticoid Response Elements (GRE) (AID 2282947). As to conditions: HepG2 GRE cis-reporter, Attagene multiplex mRNA; actives raise or lower the signal. In outline: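 Transiently transfected HepG2 cells carrying GRE cis-reporter units (endogenous TF activity) dosed 24 h; reporter mRNA quantified by RT-PCR, 6-FAM labelling, HpaI digestion and capillary electrophoresis. Bidirectional fit versus DMSO baseline.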

Assay [12] is described as follows: ATG_ISRE_CIS: Attagene CIS-FACTORIAL HepG2 Assay for human Interferon Regulatory Factor 1 (IRF1) binding to an Interferon-Stimulated Response Element (ISRE) (AID 2282948). As to conditions: HepG2 ISRE cis-reporter (Attagene), mRNA transcription readout; actives raise or lower the signal. In outline: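 Quantitation relies on labelled RT-PCR fragments separated by capillary electrophoresis. Human HepG2 cells bearing cis-promoter reporter constructs were treated 24 h; DMSO served as baseline for bidirectional fitting.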

Assay [13] can be described thus: ATG_M_32_CIS: Attagene CIS-FACTORIAL HepG2 Assay for M32 Transcription Factor (Internal Marker) (AID 2282949).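 Also: background control marker of the multiplexed CIS panel rather than a real target.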 As to conditions: HepG2 Attagene cis-factorial M32 reporter, mRNA; actives raise or lower the signal. In outline:
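Fluorescent capillary electrophoresis peaks of HpaI-digested, FAM-labelled RT-PCR reporter products give the signal. Source: transiently transfected human liver HepG2 cells, 24 h after chemical dosing; bidirectional fitting against DMSO.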

Assay [14] is described as follows: ATG_M_06_CIS: Attagene CIS-FACTORIAL HepG2 Assay for M06 Transcription Factor (Internal Marker) (AID 2282950). As to conditions: HepG2 Attagene CIS-FACTORIAL M06 internal marker reporter; actives raise or lower the signal. In outline: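 Terse: HepG2, transient MRTU transfection (FuGene 6), 24 h dosing; total RNA, oligo(dT) RT, PCR, FAM label, HpaI cut, capillary electrophoresis; bidirectional fit vs DMSO baseline; background-control endpoint.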

Assay [15] concerns the target Hypoxia-inducible factor 1-alpha (Homo sapiens) (UniProt Q16665). The assay is described as follows: ATG_HIF1a_CIS: Attagene CIS-FACTORIAL HepG2 Assay for human Hypoxia Inducible Factor 1 (HIF1A) (AID 2282951). To be noted: HepG2 Attagene cis-factorial HIF1a reporter transcription; actives raise or lower the signal. In outline:
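Transient MRTU transfection of human HepG2 liver cells, 24 h compound treatment, then total RNA isolation, oligo(dT) reverse transcription, PCR amplification, fluorescent labelling and capillary electrophoresis of reporter fragments. Gain or loss relative to DMSO.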

The target in assay [16] is Hepatocyte nuclear factor 6 (Homo sapiens) (UniProt Q9UBC0). The assay is described as follows: ATG_HNF6_CIS: Attagene CIS-FACTORIAL HepG2 Assay for human Hepatocyte Nuclear Factor 6 (HNF6) (AID 2282952). As to conditions: HepG2 Attagene cis-factorial HNF6 reporter transcription; actives raise or lower the signal. In outline:
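HepG2, transient MRTU transfection (cis promoters); 24 h chemical exposure; total RNA → oligo(dT) RT → PCR → 6-FAM labelling → HpaI cut → CE; bidirectional fit vs DMSO.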

In assay [17] the target is Heat shock factor protein 1 (Homo sapiens) (UniProt Q00613). The assay is described as follows: ATG_HSE_CIS: Attagene CIS-FACTORIAL HepG2 Assay for human Heat Shock Transcription Factor 1 (HSE) (AID 2282953). As to conditions: HepG2 HSE cis-reporter, Attagene RNA transcription; actives raise or lower the signal. In outline: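 Read-out: fluorescence of reporter-specific RT-PCR fragments separated by capillary electrophoresis. HepG2 carrying transfected cis-element reporter units; 24 h dosing; activity fitted in both directions relative to DMSO baseline.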
Chain of Heat shock factor protein 1 (Homo sapiens) (Q00613 whole entry, looked up, the tested form may be a part): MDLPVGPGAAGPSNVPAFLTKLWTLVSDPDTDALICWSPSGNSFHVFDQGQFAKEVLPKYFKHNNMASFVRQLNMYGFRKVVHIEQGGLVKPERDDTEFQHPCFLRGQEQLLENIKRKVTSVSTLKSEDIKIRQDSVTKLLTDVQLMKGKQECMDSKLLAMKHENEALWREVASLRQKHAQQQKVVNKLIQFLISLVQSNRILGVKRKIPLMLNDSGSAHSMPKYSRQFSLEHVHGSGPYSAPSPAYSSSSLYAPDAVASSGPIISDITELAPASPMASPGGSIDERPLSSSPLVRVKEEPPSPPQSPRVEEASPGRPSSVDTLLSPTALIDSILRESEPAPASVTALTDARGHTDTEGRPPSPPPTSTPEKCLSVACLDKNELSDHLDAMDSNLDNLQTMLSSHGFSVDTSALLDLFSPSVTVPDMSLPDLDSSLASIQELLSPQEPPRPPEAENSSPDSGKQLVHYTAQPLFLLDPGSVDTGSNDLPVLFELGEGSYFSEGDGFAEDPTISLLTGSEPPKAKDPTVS

The nature of assay [18]: ATG_MRE_CIS: Attagene CIS-FACTORIAL HepG2 Assay for human Metal Responsive Element (MRE) (AID 2282954). As to conditions: HepG2 MRE cis-reporter transcription, Attagene multiplex; actives raise or lower the signal. In outline: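 HepG2 cells transiently transfected with cis-element-driven reporter units; mRNA measured 24 h after dosing. Reporter transcripts quantified by RT-PCR, FAM labelling, HpaI digestion and capillary electrophoresis; bidirectional fit versus DMSO.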

The nature of assay [19]: ATG_PBREM_CIS: Attagene CIS-FACTORIAL HepG2 Assay for human Phenobarbital-responsive Enhancer Module (PBREM) (AID 2282955). To be noted: HepG2 PBREM cis-reporter, Attagene multiplexed transcription; actives raise or lower the signal. In outline:
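Endogenous transcription factors in human liver HepG2 cells drive a PBREM cis-element reporter, whose transcript level after 24 h treatment is quantified by RT-PCR with capillary electrophoresis; activity fitted in both directions against DMSO.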

Assay [20] can be described thus: ATG_ERE_CIS: Attagene CIS-FACTORIAL HepG2 Assay for Estrogen Response Element (ERE) (AID 2282940). To be noted: HepG2 ERE cis-reporter, Attagene RNA transcript; actives raise or lower the signal. In outline:
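Readout: reporter mRNA induction by RT-PCR, FAM-labelled primer extension, HpaI digestion and capillary electrophoresis, 24 h after dosing transfected HepG2 cells. Endogenous transcription factors act on cis-element-regulated reporters. Gain or loss fitted against DMSO.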

Chain of Hypoxia-inducible factor 1-alpha (Homo sapiens) (Q16665 whole entry, looked up, the tested form may be a part): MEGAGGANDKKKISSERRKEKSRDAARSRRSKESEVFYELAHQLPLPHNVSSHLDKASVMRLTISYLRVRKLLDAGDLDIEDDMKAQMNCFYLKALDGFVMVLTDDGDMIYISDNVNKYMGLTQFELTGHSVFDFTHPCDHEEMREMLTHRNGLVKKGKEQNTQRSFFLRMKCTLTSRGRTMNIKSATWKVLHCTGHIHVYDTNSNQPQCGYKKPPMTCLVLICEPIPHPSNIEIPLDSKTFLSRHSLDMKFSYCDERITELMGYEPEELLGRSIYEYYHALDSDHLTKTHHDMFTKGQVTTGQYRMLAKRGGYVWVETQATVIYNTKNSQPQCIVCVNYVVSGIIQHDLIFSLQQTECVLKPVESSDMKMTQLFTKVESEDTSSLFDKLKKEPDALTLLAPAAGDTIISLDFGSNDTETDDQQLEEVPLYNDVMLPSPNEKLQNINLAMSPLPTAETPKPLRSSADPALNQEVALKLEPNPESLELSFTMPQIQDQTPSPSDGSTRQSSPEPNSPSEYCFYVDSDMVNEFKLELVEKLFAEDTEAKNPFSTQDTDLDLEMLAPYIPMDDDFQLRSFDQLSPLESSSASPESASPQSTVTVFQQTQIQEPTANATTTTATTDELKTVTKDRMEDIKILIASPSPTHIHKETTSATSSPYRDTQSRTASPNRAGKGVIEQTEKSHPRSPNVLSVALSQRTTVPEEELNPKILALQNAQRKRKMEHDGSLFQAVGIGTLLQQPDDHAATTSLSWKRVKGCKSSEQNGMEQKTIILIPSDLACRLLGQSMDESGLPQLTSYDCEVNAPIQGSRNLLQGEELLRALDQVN
Chain of Hepatocyte nuclear factor 6 (Homo sapiens) (Q9UBC0 whole entry, looked up): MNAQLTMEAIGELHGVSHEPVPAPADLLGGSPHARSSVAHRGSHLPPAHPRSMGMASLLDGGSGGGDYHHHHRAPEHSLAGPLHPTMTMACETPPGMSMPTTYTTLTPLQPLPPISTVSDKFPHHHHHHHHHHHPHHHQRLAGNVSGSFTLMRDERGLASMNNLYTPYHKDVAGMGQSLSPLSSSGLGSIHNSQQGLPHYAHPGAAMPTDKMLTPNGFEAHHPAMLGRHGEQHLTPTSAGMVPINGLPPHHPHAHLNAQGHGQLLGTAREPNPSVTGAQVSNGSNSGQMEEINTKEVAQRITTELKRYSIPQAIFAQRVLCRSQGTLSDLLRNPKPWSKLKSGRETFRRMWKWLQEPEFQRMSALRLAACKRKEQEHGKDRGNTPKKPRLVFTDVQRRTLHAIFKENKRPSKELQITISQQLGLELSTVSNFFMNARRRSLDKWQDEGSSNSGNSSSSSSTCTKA
Chain of Hepatocyte nuclear factor 3-beta (Homo sapiens) (Q9Y261 whole entry, looked up): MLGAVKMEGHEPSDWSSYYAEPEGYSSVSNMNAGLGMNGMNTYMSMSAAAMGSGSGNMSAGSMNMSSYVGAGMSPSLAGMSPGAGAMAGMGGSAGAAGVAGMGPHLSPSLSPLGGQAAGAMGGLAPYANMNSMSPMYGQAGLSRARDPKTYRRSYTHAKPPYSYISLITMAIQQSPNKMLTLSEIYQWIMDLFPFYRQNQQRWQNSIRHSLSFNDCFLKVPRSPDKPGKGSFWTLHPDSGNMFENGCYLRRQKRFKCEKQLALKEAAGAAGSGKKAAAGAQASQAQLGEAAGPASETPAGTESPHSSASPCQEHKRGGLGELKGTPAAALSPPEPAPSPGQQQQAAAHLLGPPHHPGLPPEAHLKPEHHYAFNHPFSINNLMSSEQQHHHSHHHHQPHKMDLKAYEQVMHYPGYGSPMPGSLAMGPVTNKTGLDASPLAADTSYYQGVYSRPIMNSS
Chain of Bile acid receptor (Homo sapiens) (Q96RI1 whole entry, looked up): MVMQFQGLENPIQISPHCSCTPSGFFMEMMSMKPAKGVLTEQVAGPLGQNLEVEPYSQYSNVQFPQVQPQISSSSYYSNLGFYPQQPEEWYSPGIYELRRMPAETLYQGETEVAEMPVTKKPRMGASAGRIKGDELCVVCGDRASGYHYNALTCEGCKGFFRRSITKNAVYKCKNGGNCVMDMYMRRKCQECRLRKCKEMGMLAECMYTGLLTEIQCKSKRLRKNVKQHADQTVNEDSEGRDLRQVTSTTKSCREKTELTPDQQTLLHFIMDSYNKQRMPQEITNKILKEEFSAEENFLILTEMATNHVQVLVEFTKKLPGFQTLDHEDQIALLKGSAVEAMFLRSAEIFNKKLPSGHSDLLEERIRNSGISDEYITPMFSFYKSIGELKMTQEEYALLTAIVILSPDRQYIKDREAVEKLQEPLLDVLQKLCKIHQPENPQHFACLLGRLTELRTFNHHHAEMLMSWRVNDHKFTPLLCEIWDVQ

As usually defined, the AC50 is the midpoint of the concentration-response curve, whichever way the signal moves. Turning to `CCOc1cccc(-n2cc(C(=O)N3CCN(c4cc(C(=O)O)c5ccccc5c4)CC3)nc2-c2ccc(C)cc2)c1`, the outcome in [1], in [2], in assay [4], in [5], in assay [6] and in assay [7] was inactive. For the same compound, the outcome in assay [8], in assay [9], in assay [11], in assay [13], in assay [14] and in [16] was inactive. Besides, the outcome in assay [19] was inactive. In addition, the AC50 in [3] was 27.1 µM (active); in assay [10], 24.8 µM (active); in assay [12], 22.8 µM (active); in [15], 6.55 µM (active); in assay [17] it was 61.4 µM (active); in [18], 32.3 µM (active).
Consider `Cn1c(=O)cc(Oc2ccc(F)cc2F)c2cnc(NCC(C)(C)O)nc21`, for which the result in [1], in assay [2], in assay [3], in assay [4], in [20] and in assay [5] was inactive. In addition, the call in [6], in assay [7], in assay [8], in assay [9], in assay [10] and in assay [11] was inactive. In addition, the call in assay [12], in assay [13], in [14], in assay [15], in [16] and in assay [17] was inactive. Besides, the compound was classed as inactive in [18] and in assay [19].
Take `Oc1ccc2c(c1)-c1ccccc1C2`: the concentration at half-maximal activity (AC50) in [1] is 157 µM (active); in [3], 38.6 µM (active); in assay [10], 1.3 µM (active); in [12], 100 µM (active); in assay [17], 26.5 µM (active); in [18], 40.8 µM (active). Further, in assay [19], the AC50 is 59.6 µM (active). In addition, the call in assay [2], in assay [4], in assay [5], in [6], in assay [7] and in [8] was inactive. Besides, the result in assay [9], in assay [11], in assay [14], in [15] and in assay [16] was inactive.
As for `CCC(C)(C)C(=O)O[C@H]1C[C@@H](C)C=C2C=C[C@H](C)[C@H](CC[C@@H]3C[C@@H](O)CC(=O)O3)[C@H]21`, the outcome in assay [1], in assay [2], in assay [3], in assay [4], in assay [5] and in assay [6] was inactive. In addition, the call in [7], in assay [8], in [9], in [11], in assay [12] and in assay [13] was inactive. In addition, the outcome in assay [14], in assay [15], in assay [16], in assay [17], in [18] and in assay [19] was inactive. Besides, the AC50 in [20] is 6.94 µM (active).
